# From the supplement of paper PMC3334620
# The full ranking holds about 33,000 sequences; the median of “E-score (-0.5 to 0.5)” is about -0.043, and the highest 2% start at about 0.37. Shown is part of a subset that was picked to be rich in the highest values.
# Target: T1, Upc2 (UniProt Q12151)
# T1 sequence: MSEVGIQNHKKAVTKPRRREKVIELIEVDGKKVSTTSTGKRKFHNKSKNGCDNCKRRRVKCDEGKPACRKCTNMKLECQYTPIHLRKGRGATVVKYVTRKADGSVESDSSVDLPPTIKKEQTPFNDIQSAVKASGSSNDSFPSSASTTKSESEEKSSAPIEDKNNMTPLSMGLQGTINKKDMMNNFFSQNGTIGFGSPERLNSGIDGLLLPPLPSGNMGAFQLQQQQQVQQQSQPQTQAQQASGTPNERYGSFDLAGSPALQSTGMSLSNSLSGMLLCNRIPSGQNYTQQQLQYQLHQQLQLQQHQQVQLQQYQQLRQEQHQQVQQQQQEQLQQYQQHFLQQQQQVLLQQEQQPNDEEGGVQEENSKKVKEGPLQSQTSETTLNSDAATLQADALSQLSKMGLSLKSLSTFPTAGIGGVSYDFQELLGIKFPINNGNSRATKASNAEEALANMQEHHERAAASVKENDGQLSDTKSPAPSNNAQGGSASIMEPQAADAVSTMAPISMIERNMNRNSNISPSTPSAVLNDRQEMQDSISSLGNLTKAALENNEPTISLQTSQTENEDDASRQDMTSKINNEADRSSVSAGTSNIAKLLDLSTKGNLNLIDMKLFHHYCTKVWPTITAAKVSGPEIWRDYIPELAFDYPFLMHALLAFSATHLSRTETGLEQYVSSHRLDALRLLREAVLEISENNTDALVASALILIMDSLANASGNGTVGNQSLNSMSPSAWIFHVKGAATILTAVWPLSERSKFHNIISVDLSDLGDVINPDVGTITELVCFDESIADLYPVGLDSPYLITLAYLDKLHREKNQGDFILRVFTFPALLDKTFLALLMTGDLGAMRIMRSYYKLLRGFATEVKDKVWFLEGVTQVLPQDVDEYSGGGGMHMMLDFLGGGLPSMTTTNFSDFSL
# Assay: PBM E-score (8-mer binding enrichment) (E-score (-0.5 to 0.5)); higher = stronger / more preferred TF binding
# Conditions: protein concentration: 200 nM; construct: GST-full length
# Protocol: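 Universal 'all 10-mer' protein binding microarrays (Agilent AMADID 015681) probed with GST-tagged S. cerevisiae TFs (full-length or DBD) made by in vitro transcription/translation (PURExpress), about 100-200 nM. Bound TF was detected with fluorescent anti-GST. Each ungapped 8-mer (which stands for itself and its reverse complement) is scored by the PBM enrichment score (E-score), a modified Wilcoxon-Mann-Whitney statistic from -0.5 to +0.5, computed with the Universal PBM Analysis Suite. Scale: above 0.35 generally sequence-specific binding.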
row,Sequence,PBM E-score
1,CTAGGTCA,-0.214
2,ATTCTAAA,0.155
3,TAATTGGA,-0.00998
4,AGTTTATC,0.115
5,CTAGGGAA,-0.179
6,AGTACAAA,-0.013
7,CAAACGGA,0.318
8,AGTATAAG,0.261
9,GATTAGCC,0.0747
10,CCGCTGGC,-0.258
11,AGTGAAAC,-0.0497
12,AACGATAA,0.381
13,CTTCATAA,-0.121
14,CTACGAGA,0.359
15,CCGTACAC,0.382
16,CAACGACA,0.313
17,GAACTGGC,-0.158
18,CGTACGAG,0.465
19,GAACGGCA,0.27
20,TTGCCCAA,-0.0249
21,ATACGGCA,0.422
22,ATCCTTAC,-0.0381
23,ATTACGAG,0.378
24,AGGACACT,-0.364
25,TCCGTAAA,0.357

row,Sequence,PBM E-score
1,GCCGTAAC,0.225
2,ACGCACGT,0.144
3,ACCGTTTG,0.333
4,GGTACCGA,0.0871
5,CGGGGGGC,0.063
6,CGCTTACA,0.178
7,ATCATACG,0.383
8,CGCCGTTC,0.339
9,GGGAGGTA,0.132
10,CGATCGTA,0.437
11,GGTTGCTA,-0.126
12,CATACAAA,0.114
13,AAACGGTC,0.344
14,GTTGCAGA,-0.126
15,AGATCGTG,0.0463
16,CCCATACC,0.0537
17,GGTTCGGA,-0.168
18,AAGGTTAT,-0.0588
19,TACCATGA,-0.108
20,CCGTATGC,0.356
21,AGACGGCC,-0.222
22,CGGCCGTC,-0.0655
23,ACTAGATG,-0.122
24,CATCTTCA,-0.263
25,CTACGGCC,-0.0664

row,Sequence,PBM E-score
1,ACATAGGC,-0.126
2,AGCTGAGA,-0.232
3,AATGAGCT,-0.163
4,CCCTCACA,-0.164
5,CCGCATAC,0.197
6,CAAAGAAC,-0.0158
7,GACGATAA,0.111
8,ACCGAGAT,0.126
9,CGTCTATA,0.0202
10,GGTCGCAC,0.138
11,ACGCGAGG,0.219
12,CACGATGC,0.0841
13,CCCTATAA,-0.00945
14,ATCGTAAT,0.287
15,CGTTCCAA,0.329
16,CCGTAAAC,0.396
17,AATCTGAC,-0.119
18,AACCTGCT,-0.0408
19,GATGGGAA,-0.0309
20,AGTTCGTC,0.0871
21,ACCGAAAT,0.141
22,CCGTATAG,0.485
23,GGAACGAC,0.453
24,GAGTACAA,-0.0557
25,ACGAGTGG,0.295

row,Sequence,PBM E-score
1,CCGTTTTA,0.118
2,CATCAGTC,-0.123
3,ATCTGTTC,0.0527
4,AGTATACG,0.455
5,CTCTCCTA,0.0887
6,ATTTTCCG,0.139
7,ACGTAAAG,0.308
8,TGCACGAA,0.145
9,ATCCACCC,-0.179
10,CCGTACCC,0.379
11,AGACGAAT,0.0524
12,GCGTAAAC,0.352
13,CATTCGTC,0.0696
14,AAGGTGGA,-0.0852
15,CGAAACGA,0.447
16,TAAGACAA,0.0602
17,CCCATACG,0.407
18,ACCGATAA,0.158
19,ATTAAACA,-0.0789
20,ATGTCTTG,-0.0852
21,ACAAGCCT,-0.166
22,AAATGAAC,0.118
23,ATACGAAC,0.472
24,CTATAAGA,0.247
25,AAGAGGTC,-0.186

row,Sequence,PBM E-score
1,CACGAATG,0.0101
2,GACGAAGA,-0.0247
3,ATCTTACA,0.0167
4,TACGATCA,0.422
5,AGTATATG,0.0175
6,CGCCGCTC,-0.0776
7,CCCTAGCA,-0.26
8,GCGTTTTA,0.206
9,CAAACGAC,0.464
10,CGTACCTC,0.361
11,ACCGGTTA,0.118
12,CCTTTAAG,-0.158
13,ATTACGAA,0.339
14,GGATACCA,-0.0879
15,ACAGTCCT,-0.319
16,ATGAACGA,0.459
17,AAAACGAC,0.375
18,GATATGGA,0.047
19,CGCATACG,0.439
20,CACGTAAA,0.253
21,CTATGGAG,-0.173
22,AGAGCTAG,-0.113
23,AACGAGAG,0.425
24,AGAAGAAG,-0.0336
25,ACGGTACT,0.0352

row,Sequence,PBM E-score
1,CGTTCCAG,0.391
2,TTACTGAA,0.182
3,ATAGTACG,0.221
4,AGTATCAG,-0.235
5,ACGTTCAA,0.238
6,CAATAAGG,-0.351
7,ACTATCAG,-0.196
8,AAGCCAGA,-0.2
9,ATTTGCAA,0.0573
10,CGAAACGC,0.15
11,ACGATACA,0.279
12,CTTGGCCC,-0.171
13,GAAACGAC,0.423
14,CATACGGG,0.367
15,ATACTCAT,-0.111
16,GTACGAGA,0.472
17,GGATACTA,-0.183
18,CACAGGGA,-0.233
19,AGTACCAG,-0.134
20,GCCGTACC,0.379
21,AGTATAGC,0.128
22,CGACCCTC,0.0606
23,TCGCAAAA,0.216
24,AGTAAACC,-0.0507
25,CAGATTGG,-0.303

row,Sequence,PBM E-score
1,GGTCTGCA,-0.156
2,TATCGTCA,0.0773
3,AGTAACCA,-0.164
4,CTTGCACC,0.0237
5,ACAGTACC,-0.176
6,GGAACGCC,0.013
7,CAAACGTA,0.259
8,TGCAAGAA,-0.0985
9,GTAACGAC,0.326
10,ACGACGCG,0.389
11,CATCGTTC,0.416
12,ACGAGACT,0.337
13,GACGTTTA,0.366
14,ATTCACGA,0.0672
15,CGTTAAAG,0.4
16,AGGTTCGG,0.022
17,TGTAAACA,-0.0818
18,TTACGGAA,0.258
19,GTGTCGCA,0.0927
20,ATAAAAAG,0.0686
21,CCGTTTAG,0.468
22,GGTACACC,0.0641
